G9a block – G9a (human) methyltransferase inhibition; Q96KQ7; G9a H3K9 monomethylation, AlphaScreen, 2 h; Potency, µM (top dose mostly 102 µM), usual class: inhibitors; 8.8% of 350,000 active; AID 504332; note: nearly all actives have a fitted effect of over 75% in size
Target sequence (Q96KQ7 913-1193 limits assumed): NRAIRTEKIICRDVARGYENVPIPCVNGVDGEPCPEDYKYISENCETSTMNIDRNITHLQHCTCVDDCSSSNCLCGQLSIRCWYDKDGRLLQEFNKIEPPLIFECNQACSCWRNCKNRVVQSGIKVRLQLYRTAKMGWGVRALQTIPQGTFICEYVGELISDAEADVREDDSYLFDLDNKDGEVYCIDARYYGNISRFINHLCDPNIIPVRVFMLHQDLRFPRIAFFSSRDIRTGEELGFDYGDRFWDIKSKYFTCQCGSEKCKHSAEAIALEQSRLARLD
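Readings reflect AlphaScreen signal from monomethyl-H3K9 antibody detection. HMT at 20 nM; substrate b-H3K9 500 nM; cofactor SAM 20 uM; 2 h RT reaction; compounds tested as titrations in qHTS with 15 min preincubation.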
BAZ2B block – blocks human BAZ2B | 4.4% of 360,000 active | AlphaScreen BAZ2B-H3K14Ac peptide displacement | AID 504333 | Potency, µM (highest dose often 114 µM), hits mostly inhibitors; note: nearly all actives have a fitted effect of over 60% in size
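In this displacement format the biotinylated H3(5-23) peptide acetylated at Lys14 serves as ligand at 50 nM, with BAZ2B at 50 nM in PBS pH 7.4 containing 0.01% Tween-20. Donor and acceptor beads are 10 ug/mL final.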
L3MBTL1 inh – blocks human L3MBTL1 | Q9Y468 | AlphaScreen L3MBTL1–H3K9me1 peptide binding | Potency, µM (top dose mostly 57.1 µM), usual class: inhibitors | 0.66% of 230,000 active | AID 485360; note: nearly all actives have a fitted effect of over 60% in size
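L3MBTL1 (50 nM) pre-complexed 30 min with biotinylated H3(1-15)K9me1 peptide (75 nM), then compounds added for 30 min at room temperature; AlphaScreen streptavidin donor/nickel chelate acceptor beads (10 ug/mL final) read after 30 min dark incubation.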
JMJD2A Tudor – JMJD2A Tudor domain (human) inhibition; Potency, µM (highest dose often 114 µM), most hits filed as inhibitors; O75164; AlphaScreen JMJD2A-Tudor / H3K4me3 peptide binding; 4.4% of 390,000 active; note: nearly all actives have a fitted effect of over 50% in size
HP1b chromo inh – blocks HP1-beta chromodomain binding to methylated histone tails. P83916. AlphaScreen HP1-beta / biotin-H3K9me3 peptide binding. Potency, µM (doses to about 114 µM), actives largely listed as inhibitors. 0.56% of 390,000 active; note: nearly all actives have a fitted effect of over 70% in size
Target sequence (P83916 whole entry, looked up): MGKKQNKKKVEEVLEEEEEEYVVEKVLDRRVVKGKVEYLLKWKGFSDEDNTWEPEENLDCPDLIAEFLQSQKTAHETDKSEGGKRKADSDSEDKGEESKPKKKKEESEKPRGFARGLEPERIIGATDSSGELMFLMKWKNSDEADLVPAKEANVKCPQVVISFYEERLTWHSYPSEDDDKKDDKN
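Compound inhibition of the preformed complex between 50 nM HP1-beta and 50 nM biotinylated H3K9me3 peptide was read by AlphaScreen. Buffer was PBS pH 7.4 with 0.01% Tween-20. Incubations ran 30 min at room temperature, with 10 ug/mL donor/acceptor beads.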
Sfp PPTase inh – Sfp phosphopantetheinyl transferase inhibition; Q9F4F7; Potency, µM, usual class: inhibitors; Biochemical Sfp PPTase activity, qHTS; 3.5% of 310,000 active;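 note: the enzyme is Sfp with the accession as filed and its product quenches rhodamine fluorescence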
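Fluorescence-quenching assay with 15 nM Sfp, 5 uM rhodamine-CoA and 12.5 uM BHQ-2-labelled ybbR peptide in pH 7.6 Hepes/MgCl2 buffer. Enzyme was pre-incubated with compound for 15 min at room temperature. Rate was taken from the 30-min fluorescence change (525/598 nm).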
Numbers stand for hits; [ ] = dose if it differs, or a comment. Only some compounds are listed: those with a hit (about 12% of all), similar ones and a draw of the others. Calls come from the whole dose curve; as a rule, active = well fitted curve in the direction sought with a large enough effect; inconclusive = small, poorly fitted or top-dose-only effect, or another doubt; inactive = no such curve, though single readings can be large; an effect the other way counts as inactive or inconclusive.

How did O=C(Nc1nnc(C2=COCCO2)o1)c1ccc(Cl)cc1 do in these assays?
G9a block: inactive; BAZ2B block: 56µM; L3MBTL1 inh: inactive; JMJD2A Tudor: 79µM; HP1b chromo inh: inactive; Sfp PPTase inh: inactive

Results for COc1cc(/C=C/C(=O)c2ccc(NS(=O)(=O)c3ccc(C)cc3)cc2)cc(OC)c1O ?
G9a block: 39.8µM; BAZ2B block: inconclusive; L3MBTL1 inh: inactive; JMJD2A Tudor: inactive; HP1b chromo inh: inconclusive; Sfp PPTase inh: inactive

What do the screens show for `Cc1cc(C(=S)N2CCOCC2)c(C)n1-c1ccc(Cl)cc1`?
G9a block: 3.16µM; BAZ2B block: 50.1µM; L3MBTL1 inh: inactive; JMJD2A Tudor: 28.2µM; HP1b chromo inh: 44.7µM; Sfp PPTase inh: inactive

What do the screens show for `COc1ccccc1C(=O)COC(=O)c1ccc(Cl)nc1`?
G9a block: inactive[12.7 µM]; BAZ2B block: inactive; L3MBTL1 inh: inactive; JMJD2A Tudor: inactive; HP1b chromo inh: inactive

Results for CCOc1ccccc1NC(=O)c1c(NCc2ccc(C)o2)sc2c1CCCCC2 ?
G9a block: 5µM; BAZ2B block: inactive; JMJD2A Tudor: inconclusive; HP1b chromo inh: inactive

How did COc1cc(CNn2cn[nH]c2=S)cc(Cl)c1OCc1ccc(F)cc1 do in these assays?
G9a block: 5.62µM; BAZ2B block: inactive; L3MBTL1 inh: inactive; JMJD2A Tudor: inactive; HP1b chromo inh: inactive; Sfp PPTase inh: inactive

What do the screens show for `COc1cccc(/C=C2/SC(=S)N(CC(=O)Nc3nccs3)C2=O)c1`?
JMJD2A Tudor: inactive; HP1b chromo inh: inactive

What do the screens show for `CCOC(=O)C(=Cc1cc(=O)c(OC)co1)C(=O)OCC`?
G9a block: 10µM; BAZ2B block: inactive; L3MBTL1 inh: inactive; JMJD2A Tudor: inactive; HP1b chromo inh: inconclusive; Sfp PPTase inh: 6.31µM

How did O=C(COC(=O)CSc1ccc(F)cc1)NCc1ccco1 do in these assays?
G9a block: inactive; BAZ2B block: inactive; L3MBTL1 inh: inactive; JMJD2A Tudor: inactive; HP1b chromo inh: inactive

Results for Cc1ccccc1Nc1nc(CSc2nnnn2-c2ccccc2)cs1 ?
G9a block: 40µM; BAZ2B block: inactive; JMJD2A Tudor: inactive; HP1b chromo inh: inactive; Sfp PPTase inh: 45µM

How did CC(=O)c1cccc(NS(=O)(=O)c2ccc(N/C=C\C(=O)c3ccc(F)cc3)cc2)c1 do in these assays?
G9a block: inconclusive; BAZ2B block: inactive; L3MBTL1 inh: inactive; JMJD2A Tudor: inactive; HP1b chromo inh: inactive; Sfp PPTase inh: inactive

Results for N#Cc1c(C#N)c(SSc2c(C#N)c(C#N)c(N)n2-c2ccccc2)n(-c2ccccc2)c1N ?
JMJD2A Tudor: 0.79µM; HP1b chromo inh: inconclusive

How did COCCn1c(=O)c(-c2ccc(F)cc2)nc2cnc(N3CCOCC3)nc21 do in these assays?
G9a block: inactive[0.501 µM]; Sfp PPTase inh: inactive

What do the screens show for `O=C(OCC#Cc1c(COC(=O)c2ccccc2)nnn1Cc1ccccc1)c1ccccc1`?
G9a block: inactive; BAZ2B block: inactive; JMJD2A Tudor: inactive; HP1b chromo inh: inactive; Sfp PPTase inh: inactive

Results for Cc1nc(CSc2nnc(C)s2)cs1 ?
G9a block: 45µM; BAZ2B block: inactive; L3MBTL1 inh: inactive; JMJD2A Tudor: inactive; HP1b chromo inh: inactive; Sfp PPTase inh: inactive

How did CC(=O)/C(N=Nc1cc(C)ccc1O)=C(\C)O do in these assays?
G9a block: inconclusive; BAZ2B block: inactive; L3MBTL1 inh: inactive; JMJD2A Tudor: inactive; HP1b chromo inh: inactive; Sfp PPTase inh: inactive

Results for CC(=O)c1cc(F)ccc1OCC(=O)N1CCCc2ccccc21 ?
G9a block: inactive; BAZ2B block: inactive; JMJD2A Tudor: inactive; HP1b chromo inh: inactive; Sfp PPTase inh: inactive

What do the screens show for `CCOc1ccc(C(c2c(O)nc(SC)n(C)c2=O)c2c(O)nc(SC)n(C)c2=O)cc1`?
G9a block: 11µM; BAZ2B block: inactive; L3MBTL1 inh: inactive; JMJD2A Tudor: inactive; HP1b chromo inh: inactive; Sfp PPTase inh: inconclusive

How did C=CCNC(=S)NCc1cccnc1 do in these assays?
G9a block: inactive; BAZ2B block: inactive; L3MBTL1 inh: inactive; JMJD2A Tudor: inactive; HP1b chromo inh: inactive; Sfp PPTase inh: 79µM

What do the screens show for `CC(=O)NC(CC(=O)Nc1cccc(S(=O)(=O)N2CCCCC2)c1)c1ccccc1` (centres undefined)?
G9a block: 50µM; BAZ2B block: inactive; JMJD2A Tudor: inactive; HP1b chromo inh: inactive; Sfp PPTase inh: inactive

Results for COc1cc(C2C(C#N)=C(N)Oc3cc(C)n(Cc4ccccn4)c(=O)c32)cc2c1OCO2 (centres undefined) ?
G9a block: 50µM; BAZ2B block: inconclusive; L3MBTL1 inh: inactive; Sfp PPTase inh: inactive

What do the screens show for `CCCC1O[C@@H]2CC3C4CCC5=CC(=O)C=C[C@]5(C)C4C(OC(C)=O)C[C@]3(C)[C@]2(C(=O)COC(C)=O)O1` (some centres undefined)?
G9a block: inactive; BAZ2B block: inactive; L3MBTL1 inh: inactive; JMJD2A Tudor: 18µM; HP1b chromo inh: inactive; Sfp PPTase inh: inactive

What do the screens show for `O=C(CN1C(=O)C2CCCCC2C1=O)Nc1ccccc1N1CCCC1` (centres undefined)?
G9a block: inconclusive; BAZ2B block: inactive; L3MBTL1 inh: inactive; JMJD2A Tudor: inactive; HP1b chromo inh: inactive

Results for O=C1c2ccccc2C(=O)N1CCN1CCc2ccccc21 ?
G9a block: inconclusive; BAZ2B block: 50µM; L3MBTL1 inh: inactive; JMJD2A Tudor: inconclusive; HP1b chromo inh: inactive; Sfp PPTase inh: inactive

Results for O=C(/C=C/c1ccc2ccccc2n1)c1cc(Cl)ccc1O ?
G9a block: inactive[0.501 µM]; BAZ2B block: 71µM; JMJD2A Tudor: inconclusive; HP1b chromo inh: inactive; Sfp PPTase inh: inactive

How did CCc1ccc(NC(=O)C2CCCN(S(=O)(=O)c3cccc4cccnc34)C2)cc1 (centres undefined) do in these assays?
G9a block: inactive; BAZ2B block: inactive; JMJD2A Tudor: inactive; HP1b chromo inh: inactive

What do the screens show for `COc1ccc(NC(=O)CCCN2C(=O)C(c3ccccc3)Oc3cccnc32)cc1OC` (centres undefined)?
G9a block: inactive; BAZ2B block: inconclusive; JMJD2A Tudor: inactive; HP1b chromo inh: inactive; Sfp PPTase inh: inactive

Results for COc1ccc(NC(=O)CN(C)C(=O)c2ccc(NS(=O)(=O)c3ccc4[nH]c(=O)[nH]c4c3)cc2)cc1 ?
G9a block: inactive[0.501 µM]; BAZ2B block: inactive; L3MBTL1 inh: inactive; JMJD2A Tudor: inactive; HP1b chromo inh: inactive

Results for CCCC[C@H](NC(C)=O)C(=O)N[C@H]1CC(=O)NCCCC[C@@H](C(N)=O)NC(=O)[C@H](Cc2c[nH]c3ccccc23)NC(=O)[C@H](CCCN=C(N)N)NC(=O)[C@@H](Cc2ccccc2)NC(=O)[C@H](Cc2cnc[nH]2)NC1=O ?
Sfp PPTase inh: inactive

Results for CC[C@H](C)[C@H](NC(=O)[C@H](CO)NC(=O)[C@H](CC(N)=O)NC(=O)[C@H](CC(C)C)NC(=O)[C@H](Cc1ccc(O)cc1)NC(=O)[C@H](CCCCN)NC(=O)[C@H](CCCCN)NC(=O)[C@@H](NC(=O)[C@H](C)NC(=O)[C@H](CCSC)NC(=O)[C@H](CCC(N)=O)NC(=O)[C@H](CCCCN)NC(=O)[C@H](CCCNC(=N)N)NC(=O)[C@H](CC(C)C)NC(=O)[C@H](CCCNC(=N)N)NC(=O)[C@@H](NC(=O)[C@H](Cc1ccc(O)cc1)NC(=O)[C@H](CC(N)=O)NC(=O)[C@H](CC(=O)O)NC(=O)[C@@H](NC(=O)[C@H](Cc1ccccc1)NC(=O)[C@@H](NC(=O)[C@H](C)NC(=O)[C@H](CC(=O)O)NC(=O)[C@H](CO)NC(=O)[C@@H](N)Cc1cnc[nH]1)C(C)C)[C@@H](C)O)[C@@H](C)O)C(C)C)C(=O)N[C@@H](CC(C)C)C(=O)N[C@@H](CC(N)=O)C(N)=O ?
Sfp PPTase inh: inactive

Bioassay records: PubChem, National Center for Advancing Translational Sciences (NCATS)
